High-throughput results deposited in PubChem by National Center for Advancing Translational Sciences (NCATS).
Compounds with a hit are over-represented: about 1.8% of the library has one in this group of screens.
HEK293 tox: cytotoxicity in counter-screen for GLP-1R inverse agonists; HEK293 cAMP-luciferase reporter cells, luminescence, 24 h; Potency, µM (top dose mostly 38.3 µM), inactives show at the highest dose activity change, negative = inhibition, most hits filed as inhibitors; actives 0.13% (n = 410,000); AID 624418;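 further: loss of luciferase light is scored as toxicity; on the % scale 0 is the no-effect control and ±100 the full control effect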
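Step one: seed cells (200 cells/uL, DMEM with 10% Nu serum, 1% pen-strep). Step two: 12-hour incubation at 37 deg C. Step three: pin 23 nL compound, incubate 24 hr. Step four: add luciferase reagent, read luminescence 12 min later.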
GLP1R inv ag: acts as inverse agonist at human GLP-1 receptor; P43220; HEK293 GLP-1R CRE-luciferase, luminescence, 24 h; GLP-1R form is constitutively active; Potency, µM (highest dose often 38.3 µM), inactives show at the top dose activity change, negative = inhibition, actives largely listed as inhibitors; actives 1.6% (n = 410,000); AID 624417; further: on the % scale 0 is the no-effect control and ±100 the full control effect; nearly all actives have a fitted effect of over 55% in size
Target sequence (P43220 whole entry, looked up): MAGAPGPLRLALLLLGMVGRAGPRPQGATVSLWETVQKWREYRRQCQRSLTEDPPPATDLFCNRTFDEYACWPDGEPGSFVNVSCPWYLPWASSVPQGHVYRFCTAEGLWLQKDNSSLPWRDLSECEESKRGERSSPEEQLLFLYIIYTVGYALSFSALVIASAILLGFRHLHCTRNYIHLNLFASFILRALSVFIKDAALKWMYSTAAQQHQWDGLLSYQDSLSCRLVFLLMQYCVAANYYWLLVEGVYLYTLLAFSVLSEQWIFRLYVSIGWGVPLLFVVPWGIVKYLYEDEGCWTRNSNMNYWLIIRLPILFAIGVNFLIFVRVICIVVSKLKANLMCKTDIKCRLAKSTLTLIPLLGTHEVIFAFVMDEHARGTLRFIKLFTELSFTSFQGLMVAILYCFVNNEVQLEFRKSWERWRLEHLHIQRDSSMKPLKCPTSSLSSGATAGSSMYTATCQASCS
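Assay principle: reduced luminescence from a cAMP-responsive reporter in HEK293 cells co-expressing a constitutively active GLP-1R. Conditions: 24 hr compound incubation, 37 deg C, 5% CO2.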
Pin1 inh: inhibitors of human Pin1. Q13526. Pin1 FP peptide displacement, HiFluor488, 10 min. Potency, µM (top dose mostly 115 µM), inactives show top-dose activity, negative = inhibition, actives largely listed as inhibitors. actives 0.009% (n = 390,000). AID 504891; active means well fitted inhibition curve with a large enough effect in the polarisation, with a control signal flat, not every such curve was filed as active; inconclusive means small, poorly fitted or top-dose-only effect, or effect the other way, or a change in a side signal; inactive means no such curve, though single readings can be large or run the other way; the % refers to the polarisation; further: on the % scale 0 is the no-effect control and ±100 the full control effect
Target sequence (Q13526 whole entry, looked up): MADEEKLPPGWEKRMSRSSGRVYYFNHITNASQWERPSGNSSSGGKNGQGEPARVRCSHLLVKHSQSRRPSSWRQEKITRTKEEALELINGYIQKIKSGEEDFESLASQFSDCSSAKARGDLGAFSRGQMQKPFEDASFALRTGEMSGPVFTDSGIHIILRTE
PGK inhibitor: blocks T. brucei phosphoglycerate kinase | P07378 | PGK/GAPDH coupled, Kinase-Glo luminescence, 60 min | Potency, µM (highest dose often 57.5 µM), without a hit: at the top dose activity change, negative = inhibition, usual class: inhibitors | actives 0.043% (n = 380,000) | AID 602233; further: on the % scale 0 is the no-effect control and ±100 the full control effect; nearly all actives have a fitted effect of over 60% in size
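Luminescent ATP detection (Kinase-Glo Plus) follows a 60-minute room-temperature incubation, with wells lacking PGK as controls. Buffer: 100 mM TEA (pH 7.6), 5 mM MgCl2, 0.01% Tween-20. Coupling enzyme GAPDH (100 nM final) supplies unstable 1,3-BPG in-well.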
Tb PFK block: inhibitors of T. brucei phosphofructokinase; actives 0.17% (n = 330,000); T. brucei PFK, ADP-Glo luminescence; Potency, µM (titrated, usually from 57.5 µM), for the others: at the top dose activity, negative = inhibition, actives largely listed as inhibitors;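 further: 0% = uninhibited 1x PFK enzyme wells and -100% = no-enzyme wells; nearly all actives have a fitted effect of over 60% in size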
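ADP-Glo luminescence quantified ADP after 45 min at room temperature, with 1.25 nM T. brucei PFK, 0.1 mM ATP and 0.5 mM fructose-6-phosphate in pH 8.0 TEA buffer. qHTS titrations up to 57 µM; curves classified by quality.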
GLP1R ag: agonists of human GLP-1 receptor | Potency, µM (doses to about 45.6 µM), for inactives: at the highest dose activation, usual class: activators | P43220 | actives 0.007% (n = 380,000) | HEK293 GLP-1R CRE-luciferase, luminescence, 4-6 h; cells express a hypersensitive GLP-1R form; further: % of control where 0% means no effect
* = called active by the depositor; i = inactive; u = inconclusive; x = no result shown; [ ] = dose if it differs, or a comment. Unless noted, the call rests on the fitted dose curve; in most records, active means well fitted curve in the direction sought with a large enough effect; inconclusive means small, poorly fitted or top-dose-only effect, or another doubt; inactive means no such curve, though single readings can be large; an effect the other way counts as inactive or inconclusive. Potency means the concentration at half of the fitted maximal effect.

SMILES | HEK293 tox | GLP1R inv ag | Pin1 inh | PGK inhibitor | Tb PFK block | GLP1R ag
Cc1cc2c(s1)c1cnn(Cc3ccc(OC(F)F)cc3)c(=O)c1n2C | x | x | -1% | x | x | x
CCOc1nc(NC2CCCCC2)nc(NC(C)(C)C)n1 | 4% | 5.6µM* | -7% | i | -4% | 1%
Cc1cccc(-n2ccnc2SCC(=O)Nc2ccccc2C(F)(F)F)c1 | -1% | -16% | -6% | -7% | x | 4%
CCc1ccc2c(CN3CCN(Cc4ccccc4)CC3)cc(=O)oc2c1 | 17% | 8.9µM* | -1% | -1% | 0% | 22%
COc1ccc(CCC(=O)NCC23CC4CC(CC(C4)C2)C3)cc1 | -5% | 6.3µM* | 1% | 3% | 1% | 0%
COc1cccc(C2c3c(ncn(-c4ccccc4C(C)(C)C)c3=N)Oc3ccc4ccccc4c32)c1 (stereo not given) | x | x | 20% | x | x | x
CC1CCCN(c2ncnc3c2nc2n3CCCCC2)C1 (stereo not given) | -13% | 4% | 2% | -1% | x | 3%
O=[N+]([O-])c1ccc2c(c1)C(N1CCN(CCO)CC1)Cc1ccc(F)cc1S2 (stereo not given) | -12% | u | x | x | x | 13%
COc1cccc(CNC(=O)Cc2c(C)c3cc4c(C)coc4cc3oc2=O)c1 | 3% | 3% | 2% | 10% | x | x
COc1ccc(-c2cn3c(C)c(C(=O)N4CCCc5ccccc54)sc3n2)cc1 | -21% | 8.9µM* | 31% | -6% | x | 4%
CCOc1c(C)cnc2c1c(=O)n(Cc1cccc(Cl)c1)c(=O)n2C | 37% | 10µM* | 9% | -1% | -5% | 3%
CCN1C(C(=O)c2ccccc2)=C(OC(=O)COc2ccc(C)cc2)c2ccccc2S1(=O)=O | 1% | u | -4% | 1% | x | x
COCCNCc1nc2sc(C)c(-c3ccccc3)c2c(=O)[nH]1 | u | 11µM* | 7% | 11% | 0% | 9%
O=C1c2ccccc2CCCC12N=NCC2c1cccc2ccccc12 (stereo not given) | 13% | 7.1µM* | 1% | -2% | -2% | 0%
CC(C)NC1=C(Cl)C(=O)c2ccccc2C1=O | 5.6µM* | 0% | 1% | -8% | -2% | 11%
C=C(C)COc1ccc(-c2[nH]ncc2Oc2cccc(OC)c2)c(O)c1 | u | 10µM* | u | 7% | 1% | -11%
CCCCN1C(=O)N(CCc2ccc(F)cc2)S(=O)(=O)c2cc(C(F)(F)F)ccc21 | 4% | 10µM* | u | 3% | 0% | 4%
Cc1ccccc1C(=O)Nc1cccc(C(=O)Nc2ccccc2C(=O)O)c1 | 4% | 6% | -7% | -2% | -3% | 0%
Cc1onc(-c2c(Cl)cccc2Cl)c1C(=O)N1CCN(c2ccc(F)cc2)CC1 | -15% | 13µM* | -1% | i | -4% | 11%
CCSc1ncc(/C=N/Nc2ccccc2)n1C | u | 3.5µM* | -12% | -2% | -1% | 14%
Cc1cccc(NC(=O)C2CCN(S(=O)(=O)c3cccs3)CC2)c1 | -14% | -5% | 0% | -3% | 6% | -13%
CCCC(=O)NCC(c1ccc2c(c1)OCO2)N1CCOCC1 (stereo not given) | -2% | -2% | -4% | -8% | x | x
CCOc1cc(C)c(Cl)cc1S(=O)(=O)N(C)C | 0% | -17% | -11% | -1% | -4% | 5%
O=S(=O)(c1ccc2c(c1)OCCO2)N1CCN(S(=O)(=O)c2cccc(Cl)c2F)CC1 | x | x | 20% | x | x | x
CCOc1cccc(CC(=O)N2CCc3c([nH]c4ccccc34)C2c2ccc(C)cc2)c1OCC (stereo not given) | -3% | 10µM* | 12% | i | x | x
SMILES | HEK293 tox | GLP1R inv ag | Pin1 inh | PGK inhibitor | Tb PFK block | GLP1R ag
CC(=O)c1ccc(NC(=O)CSc2nccn2C2CCCC2)cc1 | 5% | 6% | -11% | -7% | x | x
Nc1nc(-c2ccc(Br)cc2)c(S(=O)(=O)c2ccccc2)s1 | -19% | u | -1% | 7% | -5% | -2%
Cn1c(-c2ccccc2)cnc1SCC(=O)N1CCCCC1 | -13% | 4µM* | -2% | 3% | -1% | -31%
CC(C)c1cc(NC(=O)c2ccccc2)cc(C(C)C)c1O | -2% | 11µM* | -3% | 0% | -6% | 10%
Cc1ccc(CCNC(=O)c2sc3ncccc3c2-n2c(C)ccc2C)cc1 | -5% | 11µM* | 12% | -9% | x | x
CCOc1ccc(CCNC(=O)c2sc3ncccc3c2-n2c(C)ccc2C)cc1 | 9% | u | 23% | -1% | x | x
Cc1nc2sc(C(=O)N(C)Cc3ccccc3)c(NC(=O)c3ccccc3)c2c(C)c1Cl | 3% | 11% | 0% | x | x | x
CN(C)CCCN(C(=O)c1ccc2c(c1)CCCC2)c1nc2ccc(F)cc2s1 | u | 7% | -3% | -8% | -12% | -11%
C=CCc1cc(C=O)cc(OC)c1OCc1ccc(Cl)cc1 | -5% | 10µM* | 4% | -5% | 1% | 2%
O=C(Nc1ccccc1C(=O)Nc1ccc(Br)cn1)c1ccccc1Cl | 3% | 10µM* | 6% | 9% | 2% | -1%
Cc1ccc(C)c(N2CCN(S(=O)(=O)c3ccc4c(c3)OCCO4)CC2)c1 | 18% | u | 0% | 0% | -1% | -3%
CO[C@@]1(NC(=O)CSC(F)F)C(=O)N2C(C(=O)O)=C(CSc3nnnn3CCO)CO[C@@H]21 | x | x | x | x | x | 6%
CCc1ccc(NC(=O)c2ccc(NS(=O)(=O)c3c(C)noc3C)cc2)cc1 | 2% | u | -11% | -7% | x | -1%
CCOC(=O)Cc1ccc(NC(=O)NCc2ccc3c(c2)CCN3C(=O)CC)cc1 | 1% | -3% | 2% | -5% | x | x
O=C(Nc1ccccc1)NC1CC2CCC(C1)N2Cc1nnnn1Cc1ccc2c(c1)OCO2 (stereo not given) | -13% | 0% | -7% | 0% | 0% | 0%
Cc1nc2ccccc2n1CCc1nc2c3ccccc3nc(SCC(=O)NCc3ccco3)n2n1 | 10µM* | u | 50% | -9% | -1% | -1%
C=CCCN(C(CC(C)C)C(=O)OC)S(=O)(=O)c1cc(Br)ccc1Br (stereo not given) | 5% | 11µM* | 3% | -8% | -2% | -1%
Cn1c(/C=C/c2ccc(Br)cc2)c([N+](=O)[O-])c(=O)n(C)c1=O | u | 4.5µM* | 1% | i | 0% | 0%
CC1(C(=O)NCc2ccncc2)Cc2c(-c3cccc(C(F)(F)F)c3)ccnc2O1 (stereo not given) | -19% | u | x | x | x | 2%
Cc1ccc(Cl)cc1NC(=O)Cn1nnc2sc3c(c2c1=O)CCC(C(C)(C)C)C3 (stereo not given) | 6% | -8% | 45% | x | x | x
CCC(CC)C(=O)Nc1nnc(S(=O)(=O)N2CCCCCC2)s1 | -3% | 7.9µM* | 2% | -3% | -6% | 16%
